Test [1] is described as follows: Ring1 de-repression measured by qPCR – cell-based, mouse ESC, RT-qPCR, cherry-pick, esBAF inhibitor project, confirmation (AID 743176;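 active = Ring1 gene expression raised more than 2-fold over untreated cells in both replicates at either tested dose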;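 note: Ring1 transcript normalised to actin housekeeping signal by TaqMan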). The settings on record: mouse ESC E14, Ring1 mRNA RT-qPCR fold change, stronger effect = higher value. Background: Real-time PCR tracks product formation cycle by cycle.
Test [2] can be described thus: Fgf4 repression measured by qPCR – cell-based, mouse ESC, RT-qPCR, cherry-pick, esBAF inhibitor project, confirmation (AID 743177;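 active = Fgf4 expression under 0.8 fold of control in both repeat measurements at one or both tested doses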;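 note: Fgf4 transcript normalised to actin in duplex TaqMan qPCR; cells exposed to compound for 24 h before lysis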). The note with it: mouse ESC E14, Fgf4 mRNA qPCR fold change, stronger effect = lower value.
Test [3] in a line: Bmi1 mRNA increase in mouse ESCs – cell-based, RT-qPCR, mouse ESC, single point, cherry-pick, confirmation (AID 743180;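 active = Bmi1 expression fold change above 6 at either tested concentration, seen in replicate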;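 note: higher fold means more Bmi1 de-repression and stronger esBAF inhibition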). The note with it: mouse ESC E14, Bmi1 mRNA qPCR fold, stronger effect = higher value.
A short description of test [4]: viability loss in A549 cells – cell-based, plate reader, single point, cherry-pick, cytotoxicity control (AID 743188). The settings on record: at 25 µM.
Test [5] is described as follows: viability loss in HepG2 cells – cell-based, plate reader, single point, cherry-pick, cytotoxicity control (AID 743189; in the data active = activity change below about -50%). The note with it: at 25 µM, stronger effect = lower value.
Test [6] can be described thus: viability loss in HEK293 cells – cell-based, plate reader, single point, cherry-pick, cytotoxicity control (AID 743190; in the data active = activity change below about -38%, passing the limit was not always enough). The note with it: at 25 µM.
A short description of test [7]: A549 cell cytotoxicity, dose response, cytotoxicity control, plate reader, cherry-pick, antagonist series (AID 743412).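 Note: 0% = neutral control wells and -100% = positive control wells.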 The settings on record: series mostly up to 26 µM.
A short description of test [8]: OVCAR8 cell viability loss – plate reader, dry powder samples, PAX8 project, dose response (AID 743197). The note with it: series mostly up to 35 µM.

The structures appear in SMILES notation. For some assays here: Entries with a potency or affinity are not part of this list. Some of the results follow. Inconclusive results are not listed. Calls of active or inactive are those of the source. Unless noted, the rule behind the calls is not given here.

For the molecule `COc1ccc(N=Cc2c(O)[nH]c3ccccc23)cc1OC`, the fold change is 1.32 in test [1] (Ring1 fold increase, at 7 µM); 1.03 (inactive) in test [1] (at 33 µM); 1.45 in test [3] (Bmi1 de-repression, at 7 µM); 2 (inactive) in test [3] (at 33 µM). Also, the Fgf4 expression fold change was 1.1 in test [2] (Fgf4 expression, at 7 µM) and 1.2 (inactive) in test [2] (at 33 µM). Besides, the cell viability change % (negative = cytotoxic) in test [4] was 0.475% (inactive). Besides, the activity change, negative = inhibition is 24% (inactive) in test [5] and -17.2% (inactive) in test [6].
Regarding `CN(C)c1ccc(CSc2ccccc2)cc1`, the fold change in test [1] (Ring1 fold increase, at 7 µM) was 1.14; in test [1] (at 33 µM), 1.08 (inactive); in test [3] (Bmi1 de-repression, at 7 µM) it was 1.01; in test [3] (at 33 µM), 0.984 (inactive). For the same molecule, the cell viability change % (negative = cytotoxic) in test [4] is 5.13% (inactive). Moreover, the figures for the activity change, negative = inhibition in test [5] and in test [6] were -22.2% (inactive) and 0.895% (inactive), respectively.
With `COc1ccc(C(=O)Nc2ccc3ccccc3c2)cc1`, the call in test [7] was inactive.
With `O=C(c1ccc(Cl)cc1)c1cnc(Nc2ccccc2)s1`, the fold change in test [1] (Ring1 fold increase, at 7 µM) was 1.37; in test [1] (at 33 µM) it was 1.43 (inactive); in test [3] (Bmi1 de-repression, at 7 µM), 1.41; in test [3] (at 33 µM), 1.36 (inactive). The Fgf4 expression fold change is 1.07 in test [2] (Fgf4 expression, at 7 µM) and 0.927 (inactive) in test [2] (at 33 µM). Moreover, the cell viability change % (negative = cytotoxic) in test [4] is -9.73% (inactive). Besides, the activity change, negative = inhibition in test [5] was -14.8% (inactive); in test [6] it was -18.7% (inactive).
`O=C(c1noc2c1CCCC2)N1CCc2ccccc2C1`: the fold change in test [1] (Ring1 fold increase, at 7 µM) was 1.38; in test [1] (at 33 µM), 1.19 (inactive); in test [3] (Bmi1 de-repression, at 7 µM) it was 1.08; in test [3] (at 33 µM), 1.13 (inactive). The Fgf4 expression fold change in test [2] (Fgf4 expression, at 7 µM) is 1.06; in test [2] (at 33 µM) it was 1.15 (inactive). Further, the cell viability change % (negative = cytotoxic) in test [4] was -13.7% (inactive). Also, the activity change, negative = inhibition in test [5] is 0.136% (inactive); in test [6] it was -12.4% (inactive).
In the case of `CCS(=O)(=O)n1nc(-c2ccc(OC)cc2)nc1SC`, the fold change was 1.25 in test [1] (Ring1 fold increase, at 7 µM); 1.01 (inactive) in test [1] (at 33 µM); 1.24 in test [3] (Bmi1 de-repression, at 7 µM); 1.6 (inactive) in test [3] (at 33 µM). The Fgf4 expression fold change in test [2] (Fgf4 expression, at 7 µM) was 0.938; in test [2] (at 33 µM), 1.05 (inactive). Besides, the cell viability change % (negative = cytotoxic) in test [4] was -13.7% (inactive). Besides, the activity change, negative = inhibition was -11.2% (inactive) in test [5] and -16.8% (inactive) in test [6].
In the case of `COc1ccc2sc(NC(=O)c3ccco3)nc2c1`, the call in test [7] was inactive.
As for `Cc1ccc(-n2ncc3c(N4CCN(c5ccccc5)CC4)ncnc32)c(C)c1`, the molecule was classed as inactive in test [7].
For `C/C(=C\C(=O)c1cccnc1)Nc1ccc(C)c(C)c1`, the fold change in test [1] (Ring1 fold increase, at 7 µM) was 1.22; in test [1] (at 33 µM), 1.07 (inactive); in test [3] (Bmi1 de-repression, at 7 µM), 1.46; in test [3] (at 33 µM), 1.59 (inactive). Also, the Fgf4 expression fold change in test [2] (Fgf4 expression, at 7 µM) was 1.06; in test [2] (at 33 µM), 0.903 (inactive). Further, the cell viability change % (negative = cytotoxic) in test [4] is -3.61% (inactive). For the same molecule, the activity change, negative = inhibition was 12.6% (inactive) in test [5] and -0.923% (inactive) in test [6].
On to `COc1cc2ccccc2cc1C(=O)Nc1ccncc1`, for which the fold change is 1.36 in test [1] (Ring1 fold increase, at 7 µM); 1.54 (inactive) in test [1] (at 33 µM); 1.73 in test [3] (Bmi1 de-repression, at 7 µM); 2.14 (inactive) in test [3] (at 33 µM). The Fgf4 expression fold change in test [2] (Fgf4 expression, at 7 µM) was 0.817; in test [2] (at 33 µM) it was 1.21 (inactive). Further, in test [4], the cell viability change % (negative = cytotoxic) is -3.23% (inactive). In addition, the activity change, negative = inhibition is -16.4% (inactive) in test [5] and 6.79% (inactive) in test [6].
`COc1ccc(C(=O)CCc2ccccc2O)c(OC)c1`: the fold change was 1.29 in test [1] (Ring1 fold increase, at 7 µM); 1.23 (inactive) in test [1] (at 33 µM); 1.55 in test [3] (Bmi1 de-repression, at 7 µM); 1.13 (inactive) in test [3] (at 33 µM). The Fgf4 expression fold change in test [2] (Fgf4 expression, at 7 µM) was 0.836; in test [2] (at 33 µM), 0.979 (inactive). Also, the cell viability change % (negative = cytotoxic) in test [4] is -6.31% (inactive). Also, the activity change, negative = inhibition was -33.9% (inactive) in test [5] and 14.9% (inactive) in test [6].
As for `CCOC(=O)c1sc(NC(=O)Nc2ccccc2F)nc1C`, in test [7], the result was inactive.
With `O=S(=O)(NC[C@@H]1CC[C@@H]2[C@@H](CN2CC(c2ccccc2)c2ccccc2)O1)c1ccccc1F`, the result in test [8] was inactive.
On to `CCc1sc(C(=O)N2CCN(CC(=O)Nc3cccc(F)c3)CC2)cc1C`, for which the fold change in test [1] (Ring1 fold increase, at 7 µM) was 1.14; in test [1] (at 33 µM), 1.01 (inactive); in test [3] (Bmi1 de-repression, at 7 µM), 1.34; in test [3] (at 33 µM), 1.56 (inactive). In addition, the Fgf4 expression fold change was 1.11 in test [2] (Fgf4 expression, at 7 µM) and 0.972 (inactive) in test [2] (at 33 µM). Also, the cell viability change % (negative = cytotoxic) in test [4] was 0.0417% (inactive). The activity change, negative = inhibition in test [5] was -21.7% (inactive); in test [6] it was -24% (inactive).
As for `COc1ccc(-c2csc(Nc3cccc(C)n3)n2)cc1OC`, the fold change was 1.32 in test [1] (Ring1 fold increase, at 7 µM); 1.24 (inactive) in test [1] (at 33 µM); 1.47 in test [3] (Bmi1 de-repression, at 7 µM); 2.28 (inactive) in test [3] (at 33 µM). For the same molecule, the cell viability change % (negative = cytotoxic) in test [4] is -8.92% (inactive). Moreover, the activity change, negative = inhibition was 29% (inactive) in test [5] and 4.06% (inactive) in test [6].
For `Cc1ccc(-c2noc(-c3cccs3)n2)cc1`, in test [7], the result was inactive.

The record behind these values is PubChem BioAssay.
